Assay results taken from the OligoGym collection.

The sequences below were run against DPP9 (assay: pooled miR-30 sensor sort-seq; sequence = guide strand). Settings: shRNA.
Note: reference of the scale not given here.

Sequence	sensor-assay potency score (higher = more potent)
AATACTGTGTCTCTCGTTGGGG	0.209
TTTGAAGGAGTTATTCACCAGC	-0.354
TAGCTGACCACGTAGAGGTGGT	-0.544
TTAATGTGTCTACTTCTTCCAC	-0.494
TCTTCCTTTCTTCTAGCGCAGG	-1.35
ATGTCATGAACATTGATCCAGA	-1.2
ATGAACATTGATCCAGACGTTG	-1.33
TAGAGGAGGGAGTTCTCTCGGC	-0.587
TCGCTGTGGAAGTCGTAGGAGG	-1.41
TTATTCACCAGCTGCACCTGGG	-0.396
TAATGTGTCTACTTCTTCCACG	0.224
TTATAAAAGAATAAGAATCGAC	-0.653

Each sequence was assayed against DPPA5 in the same assay as above. Settings: shRNA.

Sequence	sensor-assay potency score (higher = more potent)
TGTAAGGGATTCGAGATCCGTC	-0.0102
TAAACCACGACCTCGGTGAGGT	-0.536
TTCGGGAACTTTCACCCACGGC	-1.56
AGGGATTCGAGATCCGTCCGGG	-0.916
TTGAGCATCCCTCGCTCCTGGC	-0.972
TTTCAGGTCTTCGGGAACTTTC	-1.57
ATGGACTGGAGCATCCACTTGG	-0.436
TTCGAGATCCGTCCGGGCCGAA	-1.6
TCTTCGGGAACTTTCACCCACG	-0.874
TGGAGCATCCACTTGGTCCGGA	-0.524
TTTGAGCATCCCTCGCTCCTGG	-0.61
